Measurements reported in PubChem BioAssay (NCI).
This is part of a sample that, as a whole, favours compounds with a hit. Of some 79,000 tested, about 15% had one in any assay. The source made the active and inactive calls. Cut-off read from the data, not from the text of the source: active = growth inhibition above about 70%; inactive = the rest.

Assays:
[1] = NCI Yeast Anticancer Drug Screen. Data for the wt1 strain (AID 149);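 note: 0% = growth of vehicle-treated wt1 cultures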; settings: S. cerevisiae wt1 strain (SPY 50644) growth inhibition, stronger effect = higher value
Summary of the method: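 Yeast wt1 strain exposed to compounds; growth inhibition measured relative to vehicle-treated controls.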

[2] = NCI Yeast Anticancer Drug Screen. Data for the rad50EPP+ strain (AID 151);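 note: 0% = growth of vehicle-treated control cultures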; settings: S. cerevisiae rad50 mutant strain, stronger effect = higher value
Summary of the method: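 Strain rad50EPP+; compound exposure; % growth inhibition vs vehicle.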

[3] = NCI Yeast Anticancer Drug Screen. Data for the mgt1 strain (AID 153); settings: S. cerevisiae mgt1 mutant growth inhibition, stronger effect = higher value
Summary of the method: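 Read-out: yeast growth inhibition vs vehicle control. Strain mgt1, drawn from a panel altered in DNA damage repair or cell cycle control.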

[4] = NCI Yeast Anticancer Drug Screen. Data for the rad50 strain (AID 155);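 note: 0% = growth of vehicle-only cultures of the same strain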; settings: S. cerevisiae rad50 strain growth inhibition, stronger effect = higher value
Summary of the method: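 Yeast carrying a defined DNA repair defect were exposed to test compounds, and growth was compared with vehicle-treated controls to give percent inhibition.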

[5] = NCI Yeast Anticancer Drug Screen. Data for the mec2-1 strain (AID 157); settings: S. cerevisiae mec2-1 strain, stronger effect = higher value
Summary of the method: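 Cells of the genetically defined mec2-1 yeast strain are incubated with test compound. Inhibition of growth is calculated against vehicle-treated controls.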

[6] = NCI Yeast Anticancer Drug Screen. Data for the rad14 strain (AID 159);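 note: 0% = growth of vehicle-treated control cultures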; settings: S. cerevisiae rad14 strain growth inhibition, stronger effect = higher value
Summary of the method: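 Yeast cells carrying a defined DNA-repair defect were exposed to compounds, and growth inhibition was calculated relative to vehicle-treated control cultures.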

[7] = NCI Yeast Anticancer Drug Screen. Data for the sgs1 mgt1 strain (AID 161);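 note: 0% = growth of cultures given vehicle only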; settings: S. cerevisiae sgs1 mgt1 strain, stronger effect = higher value
Summary of the method: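 Read-out: growth inhibition vs vehicle controls. Cells: mutant yeast strain deficient in DNA damage repair.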

[8] = NCI Yeast Anticancer Drug Screen. Data for the CLN2oe strain (AID 163);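 note: 0% = growth of vehicle-only control cultures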; settings: S. cerevisiae CLN2oe strain, stronger effect = higher value
Summary of the method: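 Strain altered in cell-cycle control, incubated with compound; growth compared to solvent-treated controls.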

[9] = NCI Yeast Anticancer Drug Screen. Data for the cln2 rad14 strain (AID 165);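 note: 0% = growth equal to vehicle treated cultures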; settings: S. cerevisiae cln2 rad14 strain, stronger effect = higher value
Summary of the method: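 The screen exposed genetically defined yeast (cln2 rad14) to test compounds and scored growth inhibition relative to vehicle-treated controls.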

[10] = NCI Yeast Anticancer Drug Screen. Data for the bub3 strain (AID 167); settings: S. cerevisiae bub3 mutant strain, stronger effect = higher value
Summary of the method: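 Compounds were applied to a genetically altered yeast strain carrying a cell-cycle control defect. Growth inhibition was scored against vehicle-treated controls.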

[11] = NCI Yeast Anticancer Drug Screen. Data for the wt2 strain (AID 169);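 note: 0% = growth of vehicle-treated yeast cultures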; settings: S. cerevisiae wt2 strain growth inhibition, stronger effect = higher value
Summary of the method: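 Steps: yeast strain treated with compound; growth recorded; inhibition calculated relative to cultures given vehicle alone.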

[12] = NCI Yeast Anticancer Drug Screen. Data for the mlh1 strain (AID 171);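 note: 0% = growth of vehicle-treated control cultures of the same strain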; settings: S. cerevisiae mlh1 strain growth inhibition, stronger effect = higher value
Summary of the method: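 Yeast screen: mutant strain plus compound, growth scored against vehicle control wells.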

[13] = NCI Yeast Anticancer Drug Screen. Data for the sgs1 strain (AID 173);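 note: 0% = growth of vehicle-only control cultures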; settings: S. cerevisiae sgs1 mutant, stronger effect = higher value
Summary of the method: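 Inhibition of yeast growth served as the measure. The mutant strain was treated with each compound, and growth was normalised to cultures receiving vehicle alone.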

[14] = NCI Yeast Anticancer Drug Screen. Data for the mlh1 rad18 strain (AID 175); settings: S. cerevisiae mlh1 rad18 strain growth inhibition, stronger effect = higher value
Summary of the method: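 Compound-treated yeast growth, normalised to vehicle controls. Strain bears defined DNA repair mutations.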

[15] = NCI Yeast Anticancer Drug Screen. Data for the rad18 strain (AID 177); settings: S. cerevisiae rad18 mutant growth inhibition, stronger effect = higher value
Summary of the method: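 Inhibition values reflect reduced yeast growth compared with vehicle-treated controls, using a strain engineered with a DNA damage repair defect.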

[16] = at 5.0 µM (retest, dose inferred, filed as 0.5)
[17] = at 50.0 µM (retest, dose inferred, filed as 5.0)

Measured: growth inhibition

COC1=CC(=O)C2C(C1=O)C(c1ccc(Cl)cc1)[C@@H]2C (some centres undefined)
inactive: [1]; at 1.2 µM 11% | [1]; at 3.7 µM 23% | [2]; at 1.2 µM 29% | [2]; at 3.7 µM 64% | [3]; at 1.2 µM 21% | [3]; at 3.7 µM 30% | [4]; at 1.2 µM 2% | [4]; at 3.7 µM 12% | [4]; [16] 4% | [5]; at 1.2 µM 34% | [5]; at 3.7 µM 49% | [5]; [16] -12% | [6]; at 1.2 µM -3% | [6]; at 3.7 µM 12% | [7]; [16] -10% | [8]; at 1.2 µM 19% | [8]; at 3.7 µM 29% | [9]; [16] 30% | [10]; at 1.2 µM 24% | [10]; at 3.7 µM 53% | [10]; [16] 41% | [11]; at 1.2 µM 6% | [11]; at 3.7 µM 22% | [12]; at 1.2 µM 20% | [12]; at 3.7 µM 39% | [13]; at 1.2 µM 33% | [13]; at 3.7 µM 48% | [14]; [16] 23% | [15]; at 1.2 µM 14% | [15]; at 3.7 µM 29%
active: [1]; at 11.0 µM 99% | [1]; at 33.0 µM 99% | [1]; at 100.0 µM 99% | [2]; at 11.0 µM 98% | [2]; at 33.0 µM 98% | [2]; at 100.0 µM 98% | [3]; at 11.0 µM 99% | [3]; at 33.0 µM 99% | [3]; at 100.0 µM 99% | [4]; at 11.0 µM 98% | [4]; at 33.0 µM 98% | [4]; [17] 98% | [4]; at 50.0 µM 90.5% | [4]; at 100.0 µM 98% | [5]; at 11.0 µM 99% | [5]; at 33.0 µM 98% | [5]; [17] 99% | [5]; at 50.0 µM 93.8% | [5]; at 100.0 µM 99% | [6]; at 11.0 µM 98% | [6]; at 33.0 µM 99% | [6]; at 100.0 µM 99% | [7]; [17] 98% | [7]; at 50.0 µM 92% | [8]; at 11.0 µM 99% | [8]; at 33.0 µM 99% | [8]; at 100.0 µM 99% | [9]; [17] 98% | [9]; at 50.0 µM 90.5% | [10]; at 11.0 µM 99% | [10]; at 33.0 µM 99% | [10]; [17] 99% | [10]; at 50.0 µM 90.8% | [10]; at 100.0 µM 99% | [11]; at 11.0 µM 94% | [11]; at 33.0 µM 98% | [11]; at 100.0 µM 99% | [12]; at 11.0 µM 98% | [12]; at 33.0 µM 99% | [12]; at 100.0 µM 99% | [13]; at 11.0 µM 99% | [13]; at 33.0 µM 99% | [13]; at 100.0 µM 98% | [14]; [17] 98% | [14]; at 50.0 µM 90.5% | [15]; at 11.0 µM 97% | [15]; at 33.0 µM 99% | [15]; at 100.0 µM 99%

C/C(=N\O)C1CC2C=C(C#N)C1N(Cc1ccccc1)C2 (centres undefined)
inactive: [1]; at 1.2 µM 0% | [1]; at 3.7 µM 4% | [1]; at 11.0 µM 1% | [1]; at 33.0 µM -1% | [1]; at 100.0 µM -1% | [2]; at 1.2 µM 2% | [2]; at 3.7 µM 2% | [2]; at 11.0 µM 5% | [2]; at 33.0 µM 9% | [2]; at 100.0 µM 19% | [4]; at 1.2 µM -3% | [4]; at 3.7 µM -3% | [4]; [16] -6% | [4]; at 11.0 µM 0% | [4]; at 33.0 µM 0% | [4]; [17] -1% | [4]; at 50.0 µM 8.05% | [4]; at 100.0 µM 5% | [5]; at 1.2 µM 0% | [5]; at 3.7 µM 3% | [5]; [16] -16% | [5]; at 11.0 µM 4% | [5]; at 33.0 µM 4% | [5]; [17] -13% | [5]; at 50.0 µM 7.3% | [5]; at 100.0 µM 0% | [6]; at 1.2 µM -3% | [6]; at 3.7 µM -1% | [6]; at 11.0 µM 2% | [6]; at 33.0 µM 1% | [6]; at 100.0 µM 7% | [7]; [16] -10% | [7]; [17] 24% | [7]; at 50.0 µM 3.75% | [8]; at 1.2 µM -5% | [8]; at 3.7 µM -14% | [8]; at 11.0 µM -7% | [8]; at 33.0 µM -2% | [8]; at 100.0 µM -2% | [9]; [16] -1% | [9]; [17] 8% | [9]; at 50.0 µM 11.3% | [10]; at 1.2 µM -4% | [10]; at 3.7 µM -5% | [10]; [16] -3% | [10]; at 11.0 µM -3% | [10]; at 33.0 µM -2% | [10]; [17] 13% | [10]; at 50.0 µM 10.7% | [10]; at 100.0 µM -5% | [12]; at 1.2 µM -3% | [12]; at 3.7 µM 0% | [12]; at 11.0 µM 0% | [12]; at 33.0 µM 0% | [12]; at 100.0 µM 0% | [13]; at 1.2 µM 1% | [13]; at 3.7 µM 1% | [13]; at 11.0 µM 4% | [13]; at 33.0 µM 9% | [13]; at 100.0 µM 17% | [14]; [16] 0% | [14]; [17] 62% | [14]; at 50.0 µM 9% | [15]; at 1.2 µM 5% | [15]; at 3.7 µM 13% | [15]; at 11.0 µM 40%
active: [15]; at 33.0 µM 77% | [15]; at 100.0 µM 86%

COc1ccc(N=C2C(=O)Nc3ccc(Br)cc32)cc1
inactive: [1]; at 1.2 µM 8% | [1]; at 3.7 µM 15% | [1]; at 11.0 µM 9% | [1]; at 33.0 µM 14% | [1]; at 100.0 µM 15% | [2]; at 1.2 µM -9% | [2]; at 3.7 µM 1% | [2]; at 11.0 µM -11% | [2]; at 33.0 µM 6% | [2]; at 100.0 µM -20% | [4]; at 1.2 µM -14% | [4]; at 3.7 µM -14% | [4]; [16] 50% | [4]; at 11.0 µM -23% | [4]; at 33.0 µM -11% | [4]; [17] 61% | [4]; at 50.0 µM 13.8% | [4]; at 100.0 µM -5% | [5]; at 1.2 µM -19% | [5]; at 3.7 µM -13% | [5]; [16] 48% | [5]; at 11.0 µM -19% | [5]; at 33.0 µM -26% | [5]; [17] 61% | [5]; at 50.0 µM 10.7% | [5]; at 100.0 µM -20% | [7]; [16] -15% | [7]; [17] 23% | [7]; at 50.0 µM 28.9% | [8]; at 1.2 µM -7% | [8]; at 3.7 µM 23% | [8]; at 11.0 µM 19% | [8]; at 33.0 µM 23% | [8]; at 100.0 µM 1% | [9]; [16] 54% | [9]; [17] 37% | [9]; at 50.0 µM -7.9% | [10]; at 1.2 µM -7% | [10]; at 3.7 µM -7% | [10]; [16] 32% | [10]; at 11.0 µM -2% | [10]; at 33.0 µM 2% | [10]; at 100.0 µM 50% | [11]; at 1.2 µM 19% | [11]; at 3.7 µM 1% | [11]; at 11.0 µM 9% | [11]; at 33.0 µM 20% | [11]; at 100.0 µM 11% | [12]; at 1.2 µM 6% | [12]; at 3.7 µM -3% | [12]; at 11.0 µM -19% | [12]; at 33.0 µM -24% | [12]; at 100.0 µM -18% | [13]; at 1.2 µM 1% | [13]; at 3.7 µM -10% | [13]; at 11.0 µM -5% | [13]; at 33.0 µM -16% | [13]; at 100.0 µM -11% | [14]; [16] 47% | [14]; [17] 55% | [14]; at 50.0 µM 27% | [15]; at 1.2 µM -25% | [15]; at 3.7 µM -36% | [15]; at 11.0 µM -39% | [15]; at 33.0 µM -30% | [15]; at 100.0 µM -28%
active: [10]; [17] 85% | [10]; at 50.0 µM 82.4%
